About 1,300 (0.68%) of roughly 190,000 compounds were called active. The entries come from a sample that favours actives as a whole. Values without a mark were called inactive. Rule as the data show it: active = inhibition above about 50%; inactive = the rest.
These compounds were tested against Mannose-6-phosphate isomerase (Homo sapiens) (UniProt P34949) (assay: human PMI inhibitors, high substrate, primary screen, biochemical, fluorescence intensity, high mannose 6-phosphate (AID 1220)). Settings: recombinant PMI enzyme, coupled fluorescence intensity; at 20 µM; stronger effect = higher value.
Chain of Mannose-6-phosphate isomerase (Homo sapiens) (P34949 whole entry, looked up): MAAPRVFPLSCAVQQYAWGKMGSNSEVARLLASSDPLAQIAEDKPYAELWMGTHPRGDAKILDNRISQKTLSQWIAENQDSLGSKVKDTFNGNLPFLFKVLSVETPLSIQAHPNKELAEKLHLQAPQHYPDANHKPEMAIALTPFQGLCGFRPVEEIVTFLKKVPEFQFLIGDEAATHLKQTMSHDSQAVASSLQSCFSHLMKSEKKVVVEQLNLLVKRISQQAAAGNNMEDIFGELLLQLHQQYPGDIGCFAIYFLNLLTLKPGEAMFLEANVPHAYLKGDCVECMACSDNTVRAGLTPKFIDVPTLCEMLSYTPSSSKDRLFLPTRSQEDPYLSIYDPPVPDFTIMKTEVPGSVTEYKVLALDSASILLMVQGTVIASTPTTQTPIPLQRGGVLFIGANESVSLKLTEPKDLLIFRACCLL

Row | SMILES | inhibition
1 | CN1CCN(c2ccc(N)cc2)CC1 | 11.3%
2 | O=C1NC(=O)C2(Cc3ccccc3N3CCCC32)C(=O)N1 (configuration not stated) | -47.2%
3 | O=C1c2ccccc2C(=O)N1Cc1nc2ccccc2c(=O)n1-c1ccc(Br)cn1 | -1.8%
4 | O=C(COC(=O)Cc1ccccc1)Nc1ccc(Cl)cn1 | -6.1%
5 | O=C(NC(C(Cl)Cl)N1CCOCC1)c1ccccc1 (configuration not stated) | -6.2%
6 | COCCCn1c(N)c(C(=O)Nc2sc3c(c2C(=O)OC)CCCC3)c2nc3ccccc3nc21 | 24.1%
7 | COc1ccc(OC)c(N2C(=O)NC(=O)/C(=C\c3ccc([N+](=O)[O-])s3)C2=O)c1 | -46.8%
8 | O=C(NC1(C(F)(F)F)Oc2ccccc2O1)N1CCC2(CC1)OCCO2 | 3.8%
9 | COc1cc2c(cc1OC)-c1c(OC)c(OC)cc3c1C(C2)N(C)CC3 (configuration not stated) | 39.3%
10 | Cc1nonc1OCCNc1ccc([N+](=O)[O-])c2cccnc12 | 33.9%
11 | Cc1ccccc1-n1c(O)c(/C=N/N2CCOCC2)c(=O)[nH]c1=S | 55.7% (active)
12 | O=[N+]([O-])c1ccc(C2C3C(c4ccccc4)=NC4(CCCC4)N32)cc1 (configuration not stated) | 9.1%
13 | CCC(=Nc1ccc(OC)cc1OC)c1c(O)n(C)c(=O)n(C)c1=O | 53.9% (active)
14 | CCSc1cc(C2C(C#N)=C(N)Oc3n[nH]c(C)c32)c(C)o1 (configuration not stated) | -0.6%
15 | CCCCn1c(O)c(C(CC)=NCCN2CCOCC2)c(=O)[nH]c1=O | -61.4%
16 | CCOC(=O)c1c(NC(=O)c2c(N)n(CCCOC)c3nc4ccccc4nc23)sc2c1CCCC2 | 24.1%
17 | CC(C)CNC(=O)c1c(N)n(Cc2ccc3c(c2)OCO3)c2nc3ccccc3nc12 | 35.4%
18 | CC(C)CCNC(=O)c1c(N)n(Cc2ccc3c(c2)OCO3)c2nc3ccccc3nc12 | 41.6%
19 | CCCCNC(=O)c1c(N)n(CCCOC)c2nc3ccccc3nc12 | 40.9%
20 | COc1cc(/C=C2/C(=O)NC(=O)N(c3ccccc3)C2=O)ccc1O | 1.2%
21 | O=C(N=Nc1c(O)[nH]c(=O)[nH]c1=O)C1COc2ccccc2O1 (configuration not stated) | 56.6% (active)
22 | Oc1ccc2ccccc2c1CN1CC=C(c2ccccc2)CC1 | 38.8%
23 | CC1CN(c2ccc([N+](=O)[O-])c3cccnc23)CC(C)N1 (configuration not stated) | 63.1% (active)
24 | CCN1CCN(Cc2cc(Br)cc(OC)c2O)CC1 | 18%
25 | CCCOC(=O)c1c(N)n(Cc2cccs2)c2nc3ccccc3nc12 | -0.8%
26 | Nc1c(C(=O)NCCCc2ccccc2)c2nc3ccccc3nc2n1Cc1cccs1 | 17.4%

Row | SMILES | inhibition
27 | O=C(N=Nc1c(O)[nH]c(=O)[nH]c1=O)C1COc2cc3ccccc3cc2O1 (configuration not stated) | 51.7% (active)
28 | CC(=O)c1c(O)n(C)c(=S)n(-c2ccccc2)c1=O | -1.3%
29 | CCN(CCNc1ccc([N+](=O)[O-])c2cccnc12)S(=O)(=O)c1ccc(Cl)cc1 | 36.7%
30 | CCCC1=C(C(=O)OCC)C2(C(=O)Nc3ccc(C)cc32)C(C#N)=C(N)O1 (configuration not stated) | 8.5%
31 | Oc1ccccc1/C=N/NP(=S)(c1ccccc1)c1ccccc1 | 10.4%
32 | Cc1ccc2cc(C=C(C#N)C#N)c(Cl)nc2c1 | 57.1% (active)
33 | CCN(CC)C(=O)c1ccc(N2C(=O)C3CC=C(Cl)CC3C2=O)cc1 (configuration not stated) | -1.5%
34 | COc1ccc(CN2CCCC(C(=O)c3sccc3C)C2)cc1O (configuration not stated) | 1.4%
35 | O=[N+]([O-])c1ccc(NCCO)c2ncccc12 | 35.9%
36 | CNc1cc(N2CCN(C)CC2)ccc1[N+](=O)[O-] | 28.3%
37 | CC(C)CNC(=O)c1c(N)n(Cc2ccco2)c2nc3ccccc3nc12 | -12.2%
38 | COc1ccc2c(CN3CC=C(c4ccccc4)CC3)cc(=O)oc2c1 | 14.2%
39 | O=C(CN1CC(c2ccccc2)CC1=O)Nc1cccc(F)c1 (configuration not stated) | 3.7%
40 | COc1cc2c(cc1OC)-c1c(OC)c(OC)cc3c1[C@H](C2)N(C)CC3 | -16.2%
41 | CN1CCN(c2c(C#N)c(C(F)(F)F)nn2C)CC1 | -13.8%
42 | COc1ccccc1NC1(C#N)CCCCC1 | 38.8%
43 | O=c1[nH]c(=S)n(-c2ccccc2)c(O)c1/C=N/N1CCOCC1 | 3.4%
44 | CC1CCN(S(=O)(=O)c2ccc(NN=C(C#N)C#N)cc2)CC1 | -24.1%
45 | CC(=O)c1ccc(OC(NC(=O)c2ccco2)C(Cl)(Cl)Cl)cc1 (configuration not stated) | 7.7%
46 | CCOc1ccc(-n2c(O)c(C=Nc3ccc(N(CC)CC)cc3)c(=O)[nH]c2=O)cc1 | 18.2%
47 | CN(C)c1ccc(N=Cc2c(O)n(CCC3=CCCCC3)c(=O)[nH]c2=O)cc1 | 28.9%
48 | C=CCn1c(O)c(C(CC)=Nc2cc(OC)ccc2OC)c(=O)[nH]c1=O | 55.7% (active)
49 | CCN(CCNc1ccc([N+](=O)[O-])c2cccnc12)S(=O)(=O)c1ccccc1 | 8.2%
50 | CCOC(=O)c1c(C)n(Cc2ccccc2)c2ccc(O)cc12 | 40.8%
51 | COc1ccc(OC)c(N2C(=O)NC(=O)C3(Cc4cc(C)ccc4N(C)C3)C2=O)c1 (configuration not stated) | -2.8%
52 | O=[N+]([O-])c1ccc(N2CCCC2)c(F)c1Br | 8.1%
